CSC inhib = cancer stem cell viability inhibitors, primary screen, luminescence. actives 1.1% (n = 300,000). AID 2717, 2010. cancer stem cell-like cells viability. inhibition, % at 7.5 µM; in the data active means inhibition above about 75%; inconclusive means no clear call, values can overlap the other calls; tested in HMLE shEcad cells
Calb FLC = C. albicans growth inhibition with fluconazole, primary screen, CaCi-2 strain, Alamar Blue fluorescence; C. albicans CaCi-2 (fluconazole-resistant clinical isolate) + fluconazole, 48 h; growth inhibition, % (no concentration beside the values); actives 0.57% (n = 300,000); AID 1979, 2009;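 active means growth inhibition above about 58% in most replicates, limit read from the data, passing the limit was not always enough; inconclusive means exactly half the replicates above a set limit; inactive means most replicates below a set limit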;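 further: all wells also contain fluconazole at 8 µg/ml as a sub-toxic cotreatment; 0% = median of DMSO wells and 100% = median of geldanamycin control wells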
PfHsp90 yeast 2 = growth inhibition of PfHsp90-expressing yeast, primary screen, antimalarial PfHsp90 inhibitor project, S. cerevisiae, BacTiter-Glo luminescence, single point, set 2 | BacTiter-Glo ATP, 48 h; yeast lacking PDR1 and PDR3 efflux regulators | inhibition, % at 9.4 µM | actives 0.32% (n = 310,000) | AID 504621, 2011;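 active means every replicate shows inhibition above about 80%, whatever the replicate mean, limit read from the data; inconclusive means mean inhibition reaches the set limit but some replicate falls short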;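 further: 0% = DMSO neutral controls and 100% = 20 µM radicicol positive controls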
Shn3 inh set2 = reduction of Shn3 3'UTR firefly luciferase signal, primary screen, Schnurri-3 inhibitor project, cell-based, Clone20 osteoblasts, set 2 | AID 588674, 2011 | inhibition, % at 12.5 µM | actives 0.52% (n = 360,000) | Clone20 osteoblast Shn3 3'UTR firefly luciferase, 24 h;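 active means mean inhibition of at least 75% with every replicate also reaching 75%; inconclusive means mean inhibition at least 75% but some replicate below; inactive means mean inhibition below 75%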;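 further: 0% = median of neutral control wells and 100% = pilot-screen positive control compound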
Beta cell apopt = inhibitors of cytokine-induced beta cell apoptosis, primary screen, luminescence; INS-1E cytokine-induced death, ATP luminescence, 48 h; percent of positive-control rescue, neutral wells zero; protection from apoptosis, % (concentration not given with the values); actives 0.8% (n = 300,000);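 active means Every replicate reaches about 75%, or at least half do and their mean reaches it too, limit read from the data; inconclusive means At least half of replicates reach the limit but their mean does not; inactive means Under half of replicates reach the limit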;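 further: 0% = cytokine-treated negative control wells and 100% = positive control rescue; higher means more ATP so stronger rescue from cytokine killing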
* = called active by the depositor; ? = inconclusive; nt = not tested or not shown. A selection: hits, their analogues and other compounds. The true share with any hit is near 2.2%.

SMILES	CSC inhib	Calb FLC	PfHsp90 yeast 2	Shn3 inh set2	Beta cell apopt
Cc1ccc(C(=O)Nc2ncc(Cc3ccc(F)cc3)s2)o1	120*	-7	13	-38	-1
O=C(CN1CCN(C(=O)C2CC2)CC1)Nc1ccc(Cl)cc1F	nt	nt	nt	-7	nt
Cc1cc(C(=O)CN2C(=O)C(=O)N(Cc3ccccc3)C2=O)c(C)n1Cc1ccccc1	97*	nt	17	0	4
CC(C)c1ccc(NC(=O)c2ccccc2NC(=O)C2CCCCC2C(=O)O)cc1 (configuration not stated)	nt	31	-4	-33	nt
Cc1cc(O)c(/C=N/Nc2ccc(F)cc2)c(=O)o1	16	122*	4	8	-2
FC(F)(F)c1ccccc1NC(=S)N1CCCCCC1	-8	-35	-3	-5	-2
CCCCC[n+]1ccn(C2=C([O-])c3ccccc3C(=O)/C2=N\S(=O)(=O)c2ccccc2)c1	-10	2	3	7	90*
CCO[C@H]1OC(C(=O)NCc2nc3ccccc3[nH]2)=C[C@@H](c2ccc3c(c2)OCO3)[C@@H]1CCCO	-8	8	-19	-8	-11
Cc1ccc(C(=O)NCCc2nnc3ccc(NCCCN4CCOCC4)nn23)cc1	-8	2	-6	-21	-1
Cc1ccc(S(=O)(=O)N2[C@H](c3cccc(Cl)c3)CC(=O)[C@@H]3CN(S(=O)(=O)c4ccccc4C)[C@H](c4ccc(Cl)cc4)C[C@@H]32)cc1	nt	nt	nt	89*	nt
N/C(=N\N=C/c1ccc(Br)cc1)N/N=C\c1ccc(Br)cc1	103*	-20	-2	11	2
COC(=O)[C@H](Cc1ccccc1)NC(=O)N1CCN(c2ccc(F)cc2)CC1	-4	1	-25	9	-4
O=C(/C=C/[C@H]1O[C@@H](n2cnc3c(NC(=O)c4ccccc4)ncnc32)[C@H](O)[C@@H]1O)NCCc1ccc(F)cc1	nt	nt	nt	1	nt
CC(Sc1nc2ccccc2c(=O)n1C)C(=O)N(C)C1CCCCC1 (configuration not stated)	-15	-6	-8	88*	50
CCOC(=O)C1C(=O)C(=O)N(Cc2ccccc2)C1C(=O)OCC (configuration not stated)	nt	nt	-14	-15	nt
Cc1ccc(N2NC(C)(c3cccs3)NC2=S)cc1 (configuration not stated)	-2	105*	-1	-65	-3
O=C(CN1CCCc2ccccc21)N/N=C/c1c(O)ccc2ccccc12	?	85*	11	69	66
C[C@@]12CCC=C[C@H]1[C@H](c1ccc3ccccc3c1)N(Cc1ccccc1)C2=O	86*	-5	26	-3	-8
COc1ccc([C@H]2CC(=O)C=C(c3ccc4c(c3)OCO4)C2)cc1OC	6	nt	-1	86*	-1
COCCNC(=S)N1CCCC(CO)C1 (configuration not stated)	-7	-12	-3	-2	2
O=[N+]([O-])c1ccc(N2CCCCC2)cc1NCCOc1ccccc1	20	4	19	13	-5
Cc1c(CCOC(=O)CC23CC4CC(CC(C4)C2)C3)sc[n+]1CC(=O)c1ccccc1	100*	56	27	11	26
C=C(C)Cn1c(SCC(=O)N/N=C/c2c(O)ccc3ccccc23)nc2ccccc2c1=O	103*	2	18	29	47
CCCc1ccc(Oc2cn[nH]c2-c2ccc(O)cc2O)cc1	?	68*	?	27	2
C=C(C)COc1ccc(-c2nc(N)ncc2-c2ccc(OC)cc2)c(O)c1	nt	nt	nt	-74	nt
SMILES	CSC inhib	Calb FLC	PfHsp90 yeast 2	Shn3 inh set2	Beta cell apopt
CCC(C)Sc1cc(-c2nc3ccc(C)cn3c2NCc2ccccc2)ccc1OC (configuration not stated)	-29	20	13	97*	nt
O=C(Nc1n[nH]c(C(F)(F)F)n1)C1CC1	-11	20	7	3	-9
O=C(NN=C(c1ccccc1)c1ccccn1)c1ccccc1	57	nt	-7	84*	103*
Oc1ccc(Br)cc1/C=N/Nc1ncc(-c2ccccc2)cn1	34	-15	-12	-12	49
COC(=O)[C@]1(Cc2ccccc2)N[C@H](c2ccc(-c3cccc(Cl)c3)cc2)[C@@H]2C(=O)N(C)C(=O)[C@@H]21	-1	-3	9	25	-1
COc1ccccc1N1C(=O)CC(N(O)c2ccccc2)C1=O (configuration not stated)	-4	-2	-11	-10	-3
Clc1ccc2c(N/N=C/c3ccccc3Br)ccnc2c1	50	-5	7	21	43
CCOC(=O)C1=Nc2ccccc2C1=[N+]=[N-]	-4	-2	122*	68	107*
COc1cccc(NC(=O)Nc2nc(SC(C)(C)C)ns2)c1	96*	3	9	-1	nt
Cc1ccc(S(=O)(=O)N2CCCCC2)cc1NC(=O)Cn1cnnn1	0	1	36	0	-7
CNC(=O)NC(=O)C(C)OC(=O)c1oc2ccccc2c1CSc1ccc(Cl)cc1 (configuration not stated)	104*	1	-10	5	-5
Nc1nc(CN2CCN(c3ccccn3)CC2)nc(Nc2ccc(F)cc2)n1	nt	92*	16	17	2
CC1CCN(C(=O)c2[nH]cnc2C(=O)Nc2ccon2)CC1	21	nt	3	20	2
COc1ccccc1/C=C/C(=O)OCC(=O)NC(=O)NC1CCCC1	4	nt	-6	-3	-7
CCN(CC)c1ccc2c(O)cc(=O)oc2c1	9	-1	-1	15	-2
CC[N+](C)(C)CC/C=C1/c2ccccc2Sc2ccc(Cl)cc21	-8	20	nt	-8	4
Cc1ccc(C(=O)Cn2nnc3c(sc4nc5c(c(-c6ccccc6)c43)CCC5)c2=O)cc1	86*	0	15	8	1
CCCCCCC(=O)O	nt	nt	6	-13	nt
OC(CNCCc1ccc(C(F)(F)F)cc1)COC(c1ccccc1)c1ccccc1 (configuration not stated)	107*	4	-8	32	23
CCOC(=O)[C@@H]1[C@H]2COc3cc(OC)ccc3[C@@H]2N2C(=O)N(c3ccccc3)C(=O)[C@]12C	-16	nt	-1	-11	-8
COc1ccc2oc(/C=C/N(C)C)c(C(=O)c3ccc(Cl)cc3)c2c1	40	31	112*	37	-4
N#Cc1ccccc1S(=O)(=O)N1CCN(C(=O)CN2C(=O)NC3(CCCC3)C2=O)CC1	8	-6	8	4	0

High-throughput results deposited in PubChem by Broad Institute.
